Screening data deposited in PubChem BioAssay by several laboratories.
Calb FLC: affects C. albicans growth with fluconazole; hit rate 0.57% among 300,000; growth inhibition, % (concentration not given with the values); C. albicans CaCi-2 (fluconazole-resistant clinical isolate) + fluconazole, Alamar Blue growth, 48 h; AID 1979;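 active means growth inhibition above about 58% in most replicates, limit read from the data, passing the limit was not always enough; inconclusive means exactly half the replicates above a set limit; inactive means most replicates below a set limit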;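 further: all wells also contain fluconazole at 8 µg/ml as a sub-toxic cotreatment; 0% = median of DMSO wells and 100% = median of geldanamycin control wells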
CSC inhib: cancer stem cell inhibition; AID 2717; hit rate 1.1% among 300,000; inhibition, % at 7.5 µM; cancer stem cell-like cells viability, luminescence; in the data active means inhibition above about 75%; inconclusive means no clear call, values can overlap the other calls; tested in HMLE shEcad cells
PP1 counter: blocks human PP1-alpha phosphatase, a PP5 counter-screen; P62136; inhibition, % at 6.7 µM; hit rate 0.9% among 320,000; purified PP1alpha, OMFP fluorescence; AID 2235;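 active means inhibition above the mean inhibition of all tested compounds plus 3 SD, computed separately for each screening campaign, cut at about 15% in these data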
Target sequence (P62136 whole entry, looked up): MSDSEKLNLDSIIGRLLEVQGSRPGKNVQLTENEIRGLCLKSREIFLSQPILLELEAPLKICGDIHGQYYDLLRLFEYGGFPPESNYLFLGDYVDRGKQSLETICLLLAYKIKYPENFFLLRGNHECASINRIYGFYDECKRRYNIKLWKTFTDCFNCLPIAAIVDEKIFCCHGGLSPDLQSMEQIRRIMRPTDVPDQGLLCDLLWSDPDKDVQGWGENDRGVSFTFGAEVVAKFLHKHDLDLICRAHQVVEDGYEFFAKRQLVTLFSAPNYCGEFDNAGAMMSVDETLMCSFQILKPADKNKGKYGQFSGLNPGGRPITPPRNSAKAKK
ALR inh: inhibitors of human sulfhydryl oxidase ALR; hit rate 3.8% among 290,000; AID 485317; inhibition, % (test concentration not listed); P55789; purified ALR, DTT oxidation, H2O2 HRP-luminol luminescence;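 active means mean replicate inhibition above about 79%, with every replicate also reaching it, limit read from the data; inconclusive means only one of the two criteria met; inactive means mean below limit and not every replicate reaching it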
Target sequence (P55789 whole entry, looked up): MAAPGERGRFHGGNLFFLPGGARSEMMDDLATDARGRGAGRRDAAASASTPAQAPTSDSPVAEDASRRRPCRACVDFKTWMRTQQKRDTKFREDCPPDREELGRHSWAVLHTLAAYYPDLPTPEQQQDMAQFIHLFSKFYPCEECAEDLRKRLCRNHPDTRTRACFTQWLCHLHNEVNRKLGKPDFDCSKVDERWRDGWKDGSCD
PP5 inh: PP5 (human) phosphatase inhibition. inhibition, % at 6.7 µM. purified PP5c, OMFP substrate fluorescence. P53041. AID 1987. hit rate 0.18% among 320,000;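 active means inhibition above the campaign's mean inhibition across all tested compounds plus 3 SD, cut at about 9.5% in these data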;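 further: 0% = DMSO only and 100% = 100 µM cantharidin control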
Starred values were filed as active, the others as inactive; u = inconclusive; x = not tested or not shown; ! = not active in a repeat. Only some compounds are listed: those with a hit (about 5.4% of all), similar ones and a draw of the others.

SMILES | Calb FLC | CSC inhib | PP1 counter | ALR inh | PP5 inh
CCOC(=O)c1c(C)[nH]c(C)c1S(=O)(=O)NCCc1cccs1 | -7 | -14 | 3 | -16 | 1
O=C(Nc1ccc(-c2n[nH]c(=S)o2)cc1)c1ccccc1Br | 0 | -8 | 0 | 86* | 1
COC(=O)c1sc(-c2ccccc2)cc1NC(C)=O | 5 | 17 | 1 | 2 | 0
COCCn1c(C)cc(C2=NNC(=NC3CC3)SC2)c1C | -1 | 7 | -1 | 97* | 1
O=c1c(-c2ccc(Cl)cc2)c[nH]n1-c1ccccc1 | 3 | 15 | 3 | x | 1
COc1ccc(C(=S)N2CCOCC2)cc1OS(=O)(=O)c1ccc(Br)cc1 | -9 | -5 | 1 | -15 | 5
Cc1ccc2cc(CCl)c(Cl)nc2c1 | -8 | 3 | -4 | 98* | 0
Cc1cccc(N(CC(=O)NC2CCCC2)C(=O)CCC(=O)Nc2cc(C)on2)c1 | 6 | x | 1 | x | 1
N#Cc1sc2nc(-c3ccccc3)cc(C(F)(F)F)c2c1N | 0 | x | x | x | x
Cc1c(NC(=O)OC(C)C)sc(=S)n1C | 2 | -9 | -6 | 98* | 0
Cc1ccccc1C(=O)NCC(=O)NNC(=S)NC(=O)c1ccccc1C | -1 | 0 | 2 | 20 | -2
Cc1cccc(CSC2=NCCN2C(=O)c2ccc(S(=O)(=O)N(C)C)cc2)c1 | 6 | -2 | 2 | 14 | 0
Clc1ccc(CSc2nc3ccncc3[nH]2)cc1 | 1 | 23 | -2 | 90* | -1
CCc1nccn1CCC(=O)N1CCCC(Nc2ccc(F)cc2)C1 (stereo not drawn) | -5 | 49 | -3 | 99* | 3
Cc1cccc(NC(=O)c2ccc3c(c2)OCCO3)n1 | -4 | 4 | -3 | 3 | -1
O=C(O)c1cccc(NC(=S)NC(=O)c2ccc3ccccc3c2)c1 | 11 | -8 | -1 | 8 | 3
CCC(=O)N1C(Cc2ccccc2)COC1(C)C (stereo not drawn) | -13 | 13 | -3 | x | 0
C=CCN=c1scc(-c2ccco2)n1/N=C/c1ccc(O)c(O)c1O | -5 | 16 | -3 | 99* | 1
Cc1ccccc1CNc1ccc(C(CC(N)=O)NC(=O)c2ccccc2)cc1[N+](=O)[O-] (stereo not drawn) | 2 | 78* | 0 | 2 | -2
S=C(Nc1ccc(Cl)cc1)c1nc2ccccc2[nH]1 | 96* | 46 | 5 | x | 6
COc1cccc(/C=C2/SC(=S)N(CC(=O)NNC(=O)c3ccccc3OC)C2=O)c1 | -49 | 8 | 5 | -2 | 2
COc1ccc(CCNC(=O)c2ccc(Cl)cc2Cl)cc1 | 11 | -2 | -1 | -3 | 1
CC1CCC2(CC1)SCC(=O)N2c1ccc(F)cc1 (stereo not drawn) | -1 | 0 | 1 | 99* | 4
Cc1cc(=O)n2[nH]c(-c3ccc(F)cc3)cc2n1 | 8 | x | -4 | -5 | 2
CCn1c(C)nc2c(=O)oc3ccccc3c21 | -13 | 25 | -2 | 4 | 2
SMILES | Calb FLC | CSC inhib | PP1 counter | ALR inh | PP5 inh
Cc1ccc2nc(C)c(C(=O)N/N=C/c3cccc([N+](=O)[O-])c3)cc2c1 | 3 | -18 | 4 | 9 | 3
CN(C)c1ccc(C=Nc2ccc(N(C)C)cc2)cc1 | 13 | 2 | 0 | 97* | 2
CCCCOc1cccc(C2C(C(=O)c3ccc(C)o3)=C(O)C(=O)N2Cc2ccco2)c1 (stereo not drawn) | 79* | -15 | x | 58 | x
CCCCc1c(O)nc(SCC(=O)O)[nH]c1=O | -6 | -2 | -2 | 5 | -1
O=C(OCc1cc(=O)n2cc(Br)ccc2n1)c1ccc(Cl)c(S(=O)(=O)NCc2ccccc2)c1 | 26 | -4 | -3 | -1 | 3
Cc1oc2c(c1C(=O)c1ccccc1)C(=O)C(=O)c1ccccc1-2 | 3 | 98* | 1 | 20 | 4
Cc1ccc2c(c1)N(CC(=O)N1CCc3ccccc3C1)C(=O)CO2 | 7 | x | -1 | -1 | -1
COc1ccc2nc(S(=O)Cc3ncc(C)c(OC)c3C)[nH]c2c1 (stereo not drawn) | x | -14 | -3 | 98* | -2
COc1cc(/C=C/C(=O)OCC(=O)NC(=O)NC(C)C)ccc1OCC#N | 33 | 8 | 3 | -2 | -3
COc1ccc(OC)c(NC(=O)c2nnn(Cc3ccccc3C)c2N)c1 | 12 | 106* | 13 | -15 | 5
Oc1ccc(/C=N/n2c(-c3ccco3)csc2=Nc2cccnc2)c(O)c1 | u | 72 | -1 | 30 | 1
CN(C)/N=C/c1ccc(/C=N/NC(N)=S)o1 | -5 | -11 | 3 | 99* | -2
CCC(Sc1nc(-c2cccc(OC)c2)c(C#N)c(=O)[nH]1)C(=O)Nc1nnc(C(C)C)s1 (stereo not drawn) | -43 | 7 | -2 | 13 | -2
COc1cc(/C=C/C(=O)OCC(=O)N2CCN(C(=O)c3ccco3)CC2)ccc1O | 7 | -1 | -1 | 99* | 0
CCN(CC)N=Nc1ccc(S(=O)(=O)Nc2c(C)n(C)n(-c3ccccc3)c2=O)cc1 | 3 | -12 | -2 | -3 | 1
CSc1nnc(NC(=O)c2nc(S(=O)(=O)Cc3ccccc3)ncc2Cl)s1 | -9 | x | -1 | 97* | 1
CC1=NNC(=O)/C1=C\c1cn(-c2ccccc2)nc1-c1ccc(Cl)cc1 | 1 | 102* | 3 | 0 | 1
Cc1ccc(/C=C/C(=O)Nc2ccc(Oc3ccccc3)cc2)o1 | 31 | 88* | 0 | 19 | 4
CCOCCCNC(=O)c1cc2c(-c3ccc(Cl)cc3)nn(C)c2s1 | 9 | 14 | -1 | 39 | 4
Cc1ccc(S(=O)(=O)N(C)/N=C/c2ccc(N(C)C)cc2)cc1 | -1 | -20 | 2 | 99* | 2
Cc1nnc(NC(=O)Cc2cccs2)s1 | u | -1 | 1 | -7 | 0
Oc1ccc(/C=N/NC(=S)NC2CC3CCC2C3)cc1 (stereo not drawn) | -6 | 19 | -4 | 99* | 0
O=C(c1ccco1)N1CCCC(Nc2ccc3c(c2)OCCO3)C1 (stereo not drawn) | -5 | -12 | -4 | 99* | 5
COc1cc(NC(C)CCc2ccccc2)cc(OC)c1OC (stereo not drawn) | 8 | -12 | 3 | 88* | 3
Cc1cccc(OCC(=O)Nc2cccc(C(=O)Nc3ccccc3C(=O)O)c2)c1 | 26 | 7 | 4 | 28 | 0
SMILES | Calb FLC | CSC inhib | PP1 counter | ALR inh | PP5 inh
C=CC[C@@H](CC(=O)N[C@@H](CO)Cc1ccccc1)C(=O)N[C@H](COC(=O)[C@@H](CC=C)CC(=O)OC(C)(C)C)Cc1c[nH]c2ccccc12 | x | 12 | x | -3 | x
O=S(=O)(Nc1ccc(Nc2ccccc2)cc1)c1ccc(F)cc1 | 2 | x | 0 | 98* | 5
COc1ccccc1/C=C/C(=C1/C(=O)N(c2ccccc2)N=C1C)c1ccc(C)cc1 | -4 | 35 | -5 | -5 | -2
CCOc1cc(/C=N/n2c(C)nnc2C)ccc1O | 5 | -5 | -1 | 94* | 3
O=c1oc2cc(O)ccc2cc1-c1ccccc1 | 45 | 23 | -3 | 91* | -2
Cc1cc(C)c2nc(N3CCCC(C(=O)N4CCN(c5ncccn5)CC4)C3)sc2c1 (stereo not drawn) | 12 | 75* | -4 | -8 | 1
COc1ccc(NC(=O)C2CCCN(S(=O)(=O)c3cnc[nH]3)C2)cc1 (stereo not drawn) | -2 | -9 | -2 | 42 | 0
